Source: PubChem BioAssay
Only some compounds are listed: those with a hit (about 1.5% of all), similar ones and a draw of the others.
Smad3 FoxH1 inh = Smad3 (human) transcription factor binding inhibition | 0.29% of 88,000 active | P84022 | inhibition, % at 25 µM | TR-FRET Smad3/Dy647-FoxH1 peptide binding, europium anti-His;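 active means compounds that reduce the energy-transfer binding signal between the protein and its labelled peptide by more than half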
Plk1 PBD FP = inhibitors of human Plk1 polo box domain binding; Plk1 PBD phosphopeptide binding, fluorescence polarization; inhibition, %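 (tested at about 20 µM)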; 0.13% of 97,000 active; in the data active means inhibition above about 34%, passing the limit was not always enough
EphB4 ephrin blk = antagonists of human EphB4-ephrin-B2 interaction | inhibition, % at 7 µM | EphB4 LBD / TNYL-RAW-Alexa532 peptide, fluorescence polarization | 0.15% of 97,000 active;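 active means inhibition above the screen-wide mean inhibition plus 3 SD, cut at about 15% in these data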
FAK inh = blocks human focal adhesion kinase activity. inhibition, %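 (tested at 7 µM)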. 0.84% of 97,000 active. Q05397. biochemical FAK kinase activity assay
PLK1 inh = blocks human PLK1 kinase activity; P53350; 0.53% of 97,000 active; recombinant PLK1 kinase, TR-FRET peptide phosphorylation; inhibition, % at 10 µM;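 active means inhibition of 50% or more in the single-concentration screen; inactive means inhibition below 50%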
FAK inh conf = confirmation of human focal adhesion kinase (FAK) inhibitors; inhibition, % at 7 µM; shares compounds with FAK inh; FAK kinase biochemical inhibition assay; 28% of 750 active
A number is an active result; n = inactive; x = no result shown; [ ] = dose if it differs, or a comment. Unless noted, no stated cut-off is given here; in the data, active means inhibition above about 19%; inactive means the rest.

SMILES	Smad3 FoxH1 inh	Plk1 PBD FP	EphB4 ephrin blk	FAK inh	PLK1 inh	FAK inh conf
CC(C)Cn1[nH]c2c3c(ccc2c1=O)C(=O)c1ccccc1C3=O	x	n	n	27	n	n
CN(C)CCN1CCc2ccccc21	n	n	n	32	n	45
CCOC(=O)c1c(NC(=O)c2ccco2)n(C2CCCCC2)c2nc3ccccc3nc12	n	n	n	n	n	x
O=C(Nc1ccccc1)c1ccccc1CC[N+](=O)[O-]	x	n	n	n	n	x
Cc1c(C(=O)NC(C)C)oc2c1-c1[nH]ncc1CC2	n	n	n	n	n	x
Cc1ccc(CNc2ccc(O)cc2)cc1	n	n	n	52	n	n
CC1(C)CC2(CC(C)(C(=O)CSc3nc4ccccc4s3)OC2=O)C(=O)O1 (centres undefined)	n	n	n	n	n	x
Cc1cccc(C)c1NC(=O)C(=O)NCCOc1ccc(Cl)cc1	x	n	n	n	n	x
O=C(NNc1ccccc1[N+](=O)[O-])Nc1ccccc1	x	n	n	21	n	n
COCCNC(=O)NC(=O)COC(=O)Cc1ccc2c(c1)OCCO2	n	n	n	n	n	x
COC(=O)c1sc(S(=O)(=O)Nc2ccc3cn[nH]c3c2)c(C(=O)OC)c1C	n	n	n	n	n	x
O=C(NCCO)c1ccc2nc(-c3ccco3)c(-c3ccco3)nc2c1	n	n	n	n	n	x
c1ccc2c(c1)CCN2CCN1CCc2ccccc21	n	x	x	x	x	x
CSc1nc2sc3c(c2c(=O)n1C)CCCC3	n	x	x	x	x	x
Cc1ccc(NCc2ccccc2O)cc1	n	n	n	n	n	x
Nc1ncnc2nc(SCc3ccc(Cl)cc3Cl)[nH]c12	x	n	n	25	n	n
CCOC(=O)c1c(C)[nH]c(O)c1C=Nc1ccc(Cl)cc1	x	n	n	n	n	x
COc1ccc2cc3cc(C(=O)Nc4ccc5c(c4)OCCO5)oc3nc2c1	n	n	n	43	n	n
CC(=O)c1cc2c(cc1NC(=O)c1c(-c3ccccc3)noc1C)OCO2	x	n	n	n	n	x
CCC1=NNc2cccc3c(OC)ccc1c23	65[fluorescence artefact?]	n	n	82	68	26
C=CCn1c(CNC(=O)CCC)nc2ccccc21	n	n	n	n	n	x
O=C(Cc1ccc(S(=O)(=O)N2CCOCC2)s1)Nc1nc2c(s1)CCCC2	n	n	n	23	n	n
CCOc1ccc(S(=O)(=O)Nc2ccccc2SC)c2cccnc12	n	n	n	20	n	n
O=C(CNC(=O)c1ccc([N+](=O)[O-])cc1)N/N=C\c1ccc(OC(=O)c2ccccc2)cc1	x	n	n	25	n	n
CC(C(=O)O)N1C(=O)/C(=C/C=C/c2ccco2)SC1=S (centres undefined)	x	n	n	100	n	23
SMILES	Smad3 FoxH1 inh	Plk1 PBD FP	EphB4 ephrin blk	FAK inh	PLK1 inh	FAK inh conf
CC(C)(CS(=O)(=O)[O-])NC(=O)CC[N+](C)(C)CCO	n	n	n	28	n	n
NC(=O)CSc1nnc(Cc2cccs2)n1C1CCCCC1	n	n	n	n	n	x
O=C(NC1CCCC1)c1ccc2nc(-c3ccco3)c(-c3ccco3)nc2c1	n	n	n	19	n	n
Nc1ncnc2nc(Sc3ccc(Cl)cc3)[nH]c12	n	n	n	n	n	x
COc1ccc(-c2coc3cc4oc(=O)cc(C)c4cc23)cc1F	x	n	n	36	n	23
COC(=O)c1ccccc1S(=O)(=O)Nc1ccc2cn[nH]c2c1	n	n	n	20	n	n
CC1/C(=N/O)C(CN(C)C)C2CC1C2(C)C (centres undefined)	n	n	n	n	n	x
c1cc2ccc3ccc(CN4CCOCC4)c4ccc(c1)c2c34	n	n	n	41	n	41
Cc1ccc(-c2cc(NC(=O)CCl)n(-c3ccccc3)n2)cc1	n	n	n	n	n	x
CC(=O)c1sc2nc(C)cc(C)c2c1N	x	n	n	20	n	n
O=C(C1CCC(Cn2c(=O)[nH]c3ccccc3c2=O)CC1)N1CCN(c2ccccc2)CC1 (centres undefined)	n	x	x	x	x	x
C=CCn1c(P(=O)(O)c2ccccc2)nc2ccccc21	x	n	n	35	n	24
COc1ccc(COc2ccsc2C(=O)Nc2ccc(Cl)c(Cl)c2)cc1	x	n	n	25	n	n
Cc1ccc(C(C2C(=O)CC(C)(C)CC2=O)C2C(=O)CC(C)(C)CC2=O)s1	x	n	n	22	n	n
CCCCCCCC(=O)Nc1ccc(C(=O)N/N=C/c2cccc([N+](=O)[O-])c2)cc1	x	n	n	34	n	n
O=C(Nc1ccccc1)c1[nH]ncc1[N+](=O)[O-]	x	n	n	n	n	x
